Screening results deposited in PubChem by National Center for Advancing Translational Sciences (NCATS).
KB-V1 cytotox – KB-V1 MDR subline cytotoxicity; 400,000 tested, 3.4% active; Potency, µM (titrated, usually from 46.1 µM), most hits filed as cytotoxic; KB-V1 MDR cells viability, CellTiter-Glo, 72 h; also: nearly all actives have a fitted effect of over 60% in size
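KB-V1, DMEM (no phenol red) + 10% FBS; cpd pin-transferred, titration series; 72 h, 37 degrees C; CellTiter-Glo, luminescence. Data normalized, curve-fit.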
HT1080 IDH1KD tx – HT-1080 IDH1 knockdown cell toxicity (counter line) | HT-1080 IDH1 knockdown viability, ATP luminescence, 48 h | Potency, µM (highest dose often 46.1 µM), actives largely listed as cytotoxic | 360,000 tested, 2% active | AID 686971
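% activity derives from luminescence (CellTiter-Glo), normalised to DMSO and no-cell wells. HT-1080-IDH1KD cells, 750/well, had 48 h compound exposure at 37 °C.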
KB-3-1 tox – kills parental KB-3-1 adenocarcinoma cells | KB-3-1 viability, CellTiter-Glo ATP luminescence, 72 h | Potency, µM (doses to about 46.1 µM), hits mostly cytotoxic | 400,000 tested, 1.4% active | AID 1347075; also: nearly all actives have a fitted effect of over 60% in size
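Parental KB-3-1 viability, qHTS format: 72 h compound exposure, 37 °C; CellTiter-Glo; media-only wells and DMSO plates as controls; concentration-effect fits on corrected data.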
DT40 TDP1 CPT – growth inhibition of DT40 Tdp1-/-;hTDP1 cells with camptothecin (screen for TDP1 inhibitors); 420,000 tested, 12% active; chicken DT40 Tdp1-/-;hTDP1 cells + 20 nM CPT, ATP luminescence, 48 h; Potency, µM (doses to about 46.2 µM), hits mostly inhibitors; also: nearly all actives have a fitted effect of over 55% in size
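Chicken DT40 Tdp1-/- cells complemented with human TDP1, 400 cells/well, exposed to compounds plus 20 nM camptothecin for at least 48 h at 37 C; viability read as ATP content by CellTiter-Glo luminescence.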
TDP1 cell noCPT – qHTS for Inhibitors of human tyrosyl-DNA phosphodiesterase 1 (TDP1): qHTS in cells in absence of CPT; AID 686978, 2013; Potency, µM (series often up to 46.2 µM), usual class: inhibitors; 420,000 tested, 15% active; DT40 Tdp1-/- hTDP1 cells, no CPT, ATP luminescence, 48 h; also: nearly all actives have a fitted effect of over 55% in size
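Stably hTDP1-transfected Tdp1-null chicken DT40 cells were treated with library compounds minus camptothecin and grown for at least 48 hr at 37 °C, after which cellular ATP was quantified by luminescence.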
HT1080NT lethal – kills 2HG-producing HT-1080-NT fibrosarcoma cells; HT-1080-NT fibrosarcoma viability, CellTiter-Glo ATP luminescence, 48 h; Potency, µM (titrated, usually from 46.1 µM), actives largely listed as cytotoxic; 360,000 tested, 1.6% active; AID 686970;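 also: NT is the 2HG producing partner of a matched IDH1 knockdown line; nearly all actives have a fitted effect of over 55% in size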
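Luminescent CellTiter-Glo readout after 48 hours of compound exposure at 37 degrees C defined viability of HT-1080-NT cells. Activity was normalized to DMSO wells and cell-free media wells; concentration-response curves were fitted and assigned curve classes.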
A number is an active result; ! = a repeat was not active; [ ] = another dose, or the depositor's remark. The list is not random: actives were taken first. Their share in the collection is about 19%. Calls follow the shape of the dose curve; as a rule, active = well fitted curve in the direction sought with a large enough effect; inconclusive = small, poorly fitted or top-dose-only effect, or another doubt; inactive = no such curve, though single readings can be large; an effect the other way counts as inactive or inconclusive.

For Cc1ccc2ccc(C(Nc3ccccc3)c3ccc(Cl)cc3)c(O)c2n1 (configuration not stated) the results were KB-V1 cytotox inconclusive, HT1080 IDH1KD tx inconclusive, KB-3-1 tox inconclusive, DT40 TDP1 CPT 4.1µM, TDP1 cell noCPT 3.3µM and HT1080NT lethal inactive.
For COc1ccc(-n2ncc3c(N4CCN(c5cc(C)ccc5C)CC4)ncnc32)cc1 the results were KB-V1 cytotox inactive, HT1080 IDH1KD tx inactive, KB-3-1 tox inactive, DT40 TDP1 CPT inactive, TDP1 cell noCPT inconclusive and HT1080NT lethal inactive.
O=C(CN1C(=O)c2ccccc2S1(=O)=O)Nc1ccc(S(=O)(=O)Nc2ncccn2)cc1 was read as KB-V1 cytotox inactive, HT1080 IDH1KD tx inactive, KB-3-1 tox inactive, DT40 TDP1 CPT inactive, TDP1 cell noCPT inactive and HT1080NT lethal inactive.
Screening CCOc1cccc(OCCCn2c(-c3ccc(Br)cc3)nc3ccccc3c2=O)c1 returned KB-V1 cytotox inconclusive, KB-3-1 tox inactive, DT40 TDP1 CPT inactive and TDP1 cell noCPT inactive.
For CCN(CC)C(=O)CSC1=C(C#N)C(c2ccco2)C(C(=O)OCCOC)=C(C)N1 (configuration not stated) the results were KB-V1 cytotox inactive, HT1080 IDH1KD tx inactive, KB-3-1 tox inactive, DT40 TDP1 CPT 21µM!, TDP1 cell noCPT inconclusive and HT1080NT lethal inactive.
Screening CC(C)(C)OC(=O)[C@H]1[C@H](c2ccc([N+](=O)[O-])cc2)C2(C(=O)c3ccccc3C2=O)C2c3ccccc3C=NN21 (some centres not stated) returned KB-V1 cytotox inactive, HT1080 IDH1KD tx inactive, KB-3-1 tox inactive, DT40 TDP1 CPT inconclusive, TDP1 cell noCPT 18µM and HT1080NT lethal inactive.
For CSc1ccc(CNC(=O)C2CCCN(S(=O)(=O)N(C)c3ccc(F)cc3)C2)cc1 (configuration not stated) the results were KB-V1 cytotox inactive, KB-3-1 tox 16.4µM, DT40 TDP1 CPT 23.1µM and TDP1 cell noCPT 20.6µM.
[NH-]c1ncnc2c1N=C[N+]2=CC=CCO was read as KB-V1 cytotox inactive, HT1080 IDH1KD tx inactive, KB-3-1 tox inactive, DT40 TDP1 CPT 2.6µM, TDP1 cell noCPT 4.1µM and HT1080NT lethal inactive.
CCOC(=O)c1c(S(=O)(=O)N2CCCC(C(=O)Nc3cccc(C)n3)C2)c(C)n(C)c1C (configuration not stated) was read as KB-V1 cytotox inactive, HT1080 IDH1KD tx inactive, KB-3-1 tox inactive, DT40 TDP1 CPT inconclusive, TDP1 cell noCPT inconclusive and HT1080NT lethal inactive.
COc1ccc(/C=C/C(=O)OCC(=O)Nc2ccc(Cl)c(S(=O)(=O)N(C)C)c2)cc1OC was read as KB-V1 cytotox inactive, HT1080 IDH1KD tx inactive, KB-3-1 tox inactive, DT40 TDP1 CPT inactive, TDP1 cell noCPT inconclusive and HT1080NT lethal inactive.
`CCOc1ccc(N(CC)S(=O)(=O)N2CCCC(C(=O)NCCc3ccc(OC)cc3)C2)cc1` (configuration not stated) gave KB-V1 cytotox inactive, KB-3-1 tox inconclusive, DT40 TDP1 CPT inconclusive and TDP1 cell noCPT inconclusive.
Screening CCOC(=O)c1c(NC(=O)C2CCCCC2)sc2c1CCN(C(C)C)C2 returned KB-V1 cytotox inactive, HT1080 IDH1KD tx inactive, KB-3-1 tox inactive, DT40 TDP1 CPT 15µM, TDP1 cell noCPT 13µM and HT1080NT lethal inconclusive.
For CC/C(=C(/CC)c1ccc(O)cc1)c1ccc(O)cc1 the results were KB-V1 cytotox inconclusive, HT1080 IDH1KD tx 14.6µM, KB-3-1 tox inactive, DT40 TDP1 CPT inconclusive, TDP1 cell noCPT inconclusive and HT1080NT lethal inconclusive.
For CCOCCCNC(=O)c1c[nH]c2ccc(C)cc2c1=O the results were KB-V1 cytotox inactive, HT1080 IDH1KD tx inactive, KB-3-1 tox inactive, DT40 TDP1 CPT inactive, TDP1 cell noCPT inactive and HT1080NT lethal inactive.
O=S(=O)(O)c1cccc2c(N=Nc3ccc(O)c4ncccc34)cccc12 was read as KB-V1 cytotox inactive, HT1080 IDH1KD tx inactive, KB-3-1 tox inactive, DT40 TDP1 CPT inconclusive, TDP1 cell noCPT inactive and HT1080NT lethal inactive.
COC(=O)c1ccc(Cl)cc1NC(=O)N1CC2CCCN2c2ccccc21 (configuration not stated) was read as KB-V1 cytotox inactive, KB-3-1 tox inactive, DT40 TDP1 CPT inconclusive and TDP1 cell noCPT inconclusive.
CCn1ccnc1CN1CCc2c([nH]c3ccccc23)C1CC(C)C (configuration not stated) was read as KB-V1 cytotox inconclusive, HT1080 IDH1KD tx inactive, KB-3-1 tox inactive, DT40 TDP1 CPT inconclusive, TDP1 cell noCPT 16.4µM and HT1080NT lethal inconclusive.
COc1ccc(N2CCN(C(=O)Cn3ncc4c3-c3cc(C)ccc3OC4)CC2)cc1 was read as KB-V1 cytotox inactive, KB-3-1 tox inactive, DT40 TDP1 CPT inactive and TDP1 cell noCPT inactive.
For Cc1ccccc1NC(=S)NCc1ccc(Cl)cc1 the results were KB-V1 cytotox inconclusive, HT1080 IDH1KD tx inactive, KB-3-1 tox inactive, DT40 TDP1 CPT inconclusive, TDP1 cell noCPT 15µM and HT1080NT lethal inactive.
`N#CC1=C(N)NC(SCC(=O)c2ccc(Br)cc2)=C(C#N)C12CCCCC2` gave KB-V1 cytotox 16.4µM, HT1080 IDH1KD tx inactive, KB-3-1 tox inconclusive, DT40 TDP1 CPT inconclusive, TDP1 cell noCPT inconclusive and HT1080NT lethal inactive.
`CC(C)OCCCNC(=S)Nc1ccc(S(N)(=O)=O)cc1` gave KB-V1 cytotox inactive, HT1080 IDH1KD tx inactive, KB-3-1 tox inactive, DT40 TDP1 CPT 23µM, TDP1 cell noCPT inconclusive and HT1080NT lethal inactive.
Screening CCOC(=O)c1c(C)[nH]c(C(=O)OCC(=O)NCc2ccccc2)c1C returned KB-V1 cytotox inactive, HT1080 IDH1KD tx inactive, KB-3-1 tox inactive, DT40 TDP1 CPT inconclusive, TDP1 cell noCPT inconclusive and HT1080NT lethal inactive.
For CCn1c(CCl)nc2cc(S(=O)(=O)N3CCOCC3)ccc21 the results were KB-V1 cytotox inactive, HT1080 IDH1KD tx inactive, KB-3-1 tox inconclusive, DT40 TDP1 CPT 7.3µM, TDP1 cell noCPT 2.9µM and HT1080NT lethal inactive.
`CCOC(=O)c1c(C)[nH]c(C2=NNC(=Nc3ccc(OCC)cc3)SC2)c1C` gave KB-V1 cytotox inactive, HT1080 IDH1KD tx inactive, KB-3-1 tox inconclusive, DT40 TDP1 CPT 16µM, TDP1 cell noCPT 16µM and HT1080NT lethal inactive.
COc1cccc(C(=O)Cn2c(Br)nc3c2c(=O)n(C)c(=O)n3C)c1 was read as KB-V1 cytotox inconclusive, HT1080 IDH1KD tx inactive, KB-3-1 tox inactive, DT40 TDP1 CPT inconclusive, TDP1 cell noCPT 9.2µM and HT1080NT lethal inactive.
